Experimental data published in PubChem BioAssay (NCATS).
Inconclusive results are not listed. Active and inactive are the calls of the source. Calls follow the shape of the dose curve; as a rule, active = well fitted curve in the direction sought with a large enough effect; inconclusive = small, poorly fitted or top-dose-only effect, or another doubt; inactive = no such curve, though single readings can be large; an effect the other way counts as inactive or inconclusive.

Assays:
[1] = system: CRL-7250; assay: Cytotoxic Profiling of Annotated Libraries Using Quantitative High-Throughput Screening (AID 1296008); conditions: Five cell lines viability, CellTiter-Glo ATP luminescence, 48-72 h; max response: active compounds read low; also: nearly all actives have a fitted effect of over 60% in size; as to max response: % is scaled to controls: 0 for no effect and ±100 for the full control effect
Method in brief: (§1)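 Cytotoxicity was measured as CellTiter-Glo ATP luminescence, read after 10 min at room temperature. Compound treatment of the cells lasted 48 or 72 hr at 37 degrees Celsius in a qHTS format.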

[2] = system: HEK293; assay: as above; conditions: Five cell lines viability, CellTiter-Glo ATP luminescence, 48-72 h; max response: active compounds read low
Method in brief: as §1

[3] = system: HaCat; assay: as above; conditions: Five cell lines viability, CellTiter-Glo ATP luminescence, 48-72 h; max response: active compounds read low
Method in brief: as §1

[4] = system: KB-3-1; assay: as above; conditions: Five cell lines viability, CellTiter-Glo ATP luminescence, 48-72 h; max response: active compounds read low
Method in brief: as §1

[5] = system: NIH3T3; assay: as above; conditions: Five cell lines viability, CellTiter-Glo ATP luminescence, 48-72 h; max response: active compounds read low
Method in brief: as §1

[6] = system: HACAT; assay: qHTS assay to identify novel small-molecules to repurpose for Merkel cell carcinoma treatment (AID 1296009); conditions: MCC and control cell lines, CellTiter-Glo viability, 72 h; at 44.8 µM (top of the series) unless noted; also: nearly all actives have a fitted effect of over 60% in size
Method in brief: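 After compound transfer in DMSO, plates were kept 72 hr at 37 degree celsius. Luminescent ATP signal from CellTiter-Glo served as viability measure, normalized against DMSO and no-cell controls.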

[7] = system: C33A; assay: Primary qHTS to identify gynecologic anti-cancer compounds using libraries of approved drugs and bioactive compounds (AID 1345084); conditions: Gynecologic cancer cell panel viability, ATPlite luminescence, 48 h; series mostly up to 57.5 µM; also: % is scaled to controls: 0 for no effect and ±100 for the full control effect; nearly all actives have a fitted effect of over 55% in size
Method in brief: (§2)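 Luminescence from the ATPlite ATP-monitoring reagent indicates viable cell number; lower signal means cytotoxicity. Cells received compound 16 h after seeding and were exposed for 48 h across five concentrations.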

[8] = system: CAOV3; assay: as above; conditions: Gynecologic cancer cell panel viability, ATPlite luminescence, 48 h; series mostly up to 57.5 µM
Method in brief: as §2

[9] = system: Es-2; assay: as above; conditions: Gynecologic cancer cell panel viability, ATPlite luminescence, 48 h; series mostly up to 57.5 µM
Method in brief: as §2

[10] = system: HeLa; assay: as above; conditions: Gynecologic cancer cell panel viability, ATPlite luminescence, 48 h; series mostly up to 57.5 µM
Method in brief: as §2

[11] = system: Hek293T; assay: as above; conditions: Gynecologic cancer cell panel viability, ATPlite luminescence, 48 h, control line for the selectivity index; series mostly up to 57.5 µM
Method in brief: as §2

[12] = system: JEG-3; assay: as above; conditions: Gynecologic cancer cell panel viability, ATPlite luminescence, 48 h; series mostly up to 57.5 µM
Method in brief: as §2

[13] = system: OV90; assay: as above; conditions: Gynecologic cancer cell panel viability, ATPlite luminescence, 48 h; series mostly up to 57.5 µM
Method in brief: as §2

[14] = system: CASKI; assay: as above; conditions: Gynecologic cancer cell panel viability, ATPlite luminescence, 48 h; series mostly up to 57.5 µM
Method in brief: as §2

CC(C)(O)C1OC1C1=CC(=O)C2(C)OC2C1O (stereo not drawn)
inactive: outcome [1] | max response [2] -1.71% | outcome [3] | outcome [4] | max response [5] 3.09% | outcome [6] | Potency [7] | Potency [8] | Potency [9] | Potency [10] | Potency [11] | Potency [12] | Potency [13]

COC(=O)C(CC1(OC(=O)C(C)C)c2ccccc2N2C(=O)C(C)(C)N(O)C21)n1cnc2ccccc2c1=O (stereo not drawn)
inactive: max response [1] -11.1% | max response [2] -9.23% | outcome [3] | max response [4] 5.72% | max response [5] -14.6% | outcome [6] inactive [at 17.4 µM] | Potency [7] | outcome [14] | Potency [9] | Potency [10] | Potency [11] | Potency [12] | Potency [13]

CC/C=C/C=C/C1(C)OC(CC(CO)OC)=CC1=O (stereo not drawn)
inactive: max response [1] -6.3% | max response [2] -18.9% | outcome [3] | outcome [4] | max response [5] 1.62% | outcome [6] | Potency [7] | outcome [14] | Potency [9] | Potency [10] | Potency [11] | Potency [12] | Potency [13]

C=CC(C)(CC/C=C(\C)C(=O)OC[C@H]1O[C@@H](OC(C)(C=C)CC/C=C(\C)C(=O)O[C@H]2[C@H](O)[C@@H](O)[C@H](OC(C)(C=C)CC/C=C(\C)C(=O)O)O[C@@H]2CO)[C@H](O)[C@@H](O)[C@@H]1O)O[C@@H]1O[C@H](CO)[C@@H](O)[C@H](O)[C@H]1O (stereo partly drawn)
inactive: max response [1] -2.1% | max response [2] -7.01% | outcome [3] | max response [4] 3.96% | max response [5] -1.72% | outcome [6] inactive [at 9.27 µM] | activity change, negative = cytotoxicity [7] -1.99% [at 11.6 µM] | activity change, negative = cytotoxicity [8] -17.5% [at 11.6 µM] | activity change, negative = cytotoxicity [14] -16.7% [at 11.6 µM] | activity change, negative = cytotoxicity [9] -6.19% [at 11.6 µM] | activity change, negative = cytotoxicity [10] 2.2% [at 11.6 µM] | activity change, negative = cytotoxicity [11] -1.07% [at 11.6 µM] | activity change, negative = cytotoxicity [12] -1.18% [at 11.6 µM] | activity change, negative = cytotoxicity [13] 2.45% [at 11.6 µM]

CCOc1ccc(-c2nn3ncccc3c2-c2ccc(S(C)(=O)=O)cc2)cc1
inactive: max response [1] -7.67% | max response [2] -11.9% | outcome [3] | max response [4] 2.36% | max response [5] 3.39% | outcome [6] | Potency [7] | Potency [8] | outcome [14] | Potency [9] | Potency [10] | Potency [11] | Potency [13]

C/C=C(\C)C(=O)OC1C2(O)CC3=C4CC(=O)OC(c5ccoc5)C4(C)CCC3C(C)(C2=O)C(C(OC(C)=O)C(=O)OC)C1(C)C (stereo not drawn)
inactive: outcome [1] | max response [2] -2.36% | outcome [3] | max response [4] -3.65% | max response [5] 1.4% | outcome [6] inactive [at 17.4 µM] | Potency [7] | Potency [8] | Potency [9] | Potency [10] | Potency [11] | Potency [12] | Potency [13]

COc1cc(O)cc(O[C@@H]2O[C@H](CO)[C@@H](O[C@@H]3OC[C@](O)(CO)[C@H]3O)[C@H](O)[C@H]2O)c1OC
inactive: max response [1] 2.5% | max response [2] -4.25% | outcome [3] | outcome [4] | max response [5] 2.33% | outcome [6] inactive [at 17.4 µM] | Potency [7] | Potency [8] | outcome [14] | Potency [9] | Potency [10] | Potency [11] | Potency [12] | Potency [13]

COc1ccc2c(c1)C=C1Cn3c-2c(C2CCCCC2)c2ccc(cc23)C(=O)NS(=O)(=O)N(C)CCOCCN(C)C1=O
inactive: max response [1] -49.9% | max response [2] -78% | outcome [3] | max response [4] -5.47% | max response [5] -17.2% | outcome [6] | Potency [7] | Potency [8] | outcome [14] | Potency [10] | Potency [11] | Potency [12] | Potency [13]

CC1(C)CC[C@]2(C(=O)O[C@@H]3O[C@H](CO)[C@@H](O)[C@H](O)[C@H]3O)CC[C@]3(C)C(=CCC4[C@@]5(C)CC[C@H](O[C@@H]6O[C@H](C(=O)O)[C@@H](O)[C@H](O)[C@H]6OC6OC(CO)C(O)C(O)C6O)C(C)(C)C5CC[C@]43C)[C@@H]2C1 (stereo partly drawn)
inactive: max response [1] 3.56% | max response [2] -12.1% | outcome [3] | outcome [4] | outcome [5] | outcome [6] inactive [at 9.27 µM] | activity change, negative = cytotoxicity [7] 0.935% [at 11.6 µM] | activity change, negative = cytotoxicity [8] 8.5% [at 11.6 µM] | activity change, negative = cytotoxicity [14] 2.93% [at 11.6 µM] | activity change, negative = cytotoxicity [9] 5.59% [at 11.6 µM] | activity change, negative = cytotoxicity [10] 8.29% [at 11.6 µM] | activity change, negative = cytotoxicity [11] 25.2% [at 11.6 µM] | activity change, negative = cytotoxicity [12] 4.48% [at 11.6 µM] | activity change, negative = cytotoxicity [13] 1.96% [at 11.6 µM]

CC1=CC2=C(C)C(=O)C(C)(O)C(O)C2CO1 (stereo not drawn)
inactive: max response [1] -6.39% | max response [2] -9.93% | outcome [3] | max response [4] 5.71% | max response [5] 1.32% | outcome [6] | Potency [7] | Potency [8] | outcome [14] | Potency [9] | Potency [10] | Potency [11] | Potency [12] | Potency [13]

C=C1CCC2[C@](C)(CCC[C@]2(C)C(=O)O)[C@H]1CC/C(C)=C/C(=O)OC (stereo partly drawn)
inactive: max response [1] -5.17% | max response [2] -8.16% | outcome [3] | outcome [4] | max response [5] 0.39% | outcome [6] | Potency [7] | Potency [8] | outcome [14] | Potency [9] | Potency [10] | Potency [11] | Potency [12] | Potency [13]
